Compound activity deposited in PubChem BioAssay by several laboratories.
Hits are enriched below; roughly 4.2% of the tested compounds scored in any of these assays.
NALP1 inh: blocks the NALP1 inflammasome reconstituted in yeast; inhibition, % at 10 µM; 280,000 tested, 0.61% active; S. cerevisiae NALP1/ASC/caspase-1 growth, X-gal OD620, 72 h; AID 2071; in the data active = inhibition mostly above about 24%, no sharp cut-off; inactive = mostly below about 32%
TIM10 inh: TIM10 yeast growth inhibition; 330,000 tested, 1.4% active; inhibition, % at 10 µM; S. cerevisiae TIM10 strain growth, BacTiter-Glo luminescence, 24 h; AID 463195;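 active = inhibition of 40% or more at the single tested concentration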;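 also: wild-type TIM10 isogenic control strain grown at permissive 25 °C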
NLRP3 yeast inh: inhibitors of NALP3 inflammasome in yeast | Yeast reconstituted NLRP3/ASC/caspase-1, beta-gal luminescence, 24 h | inhibition, % at 10 µM | 330,000 tested, 0.39% active | AID 2825;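 active = inhibition of 50% or more; inactive = inhibition below 50%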;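 also: plate controls were induced DMSO wells for no effect and uninduced yeast grown without galactose for full effect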
tim23-1 inh: growth inhibitors of tim23-1 mutant yeast | S. cerevisiae tim23-1 growth, BacTiter-Glo luminescence, 24 h | 330,000 tested, 1.3% active | inhibition, % at 20 µM | AID 463212;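 active = growth inhibition of the mutant yeast at or above 50%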;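 also: temperature-sensitive mutant grown at 25 °C; plate controls were DMSO-treated mutant yeast for no effect and medium wells lacking yeast for full effect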
tim10-1 inh: tim10-1 yeast growth inhibition. S. cerevisiae tim10-1 ts strain growth, BacTiter-Glo, 24 h. inhibition, % at 20 µM. 330,000 tested, 2.2% active. AID 463190;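 active = inhibition of at least 40%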;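 also: mutant grown at 25 °C; 0% = DMSO wells with yeast and 100% = wells holding no yeast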
V-ATPase pHluor: alters yeast V-ATPase proton transport; S. cerevisiae, pHLuorin cytosolic pH fluorescence; response, % at 10 µM; 350,000 tested, 0.37% active; AID 504577; in the data active = response mostly above about 7.3%, no sharp cut-off; inactive = mostly below about 5.4%; also: actives read high
NALP3 yeast conf: NALP3 inhibition confirmation in yeast | shares compounds with NLRP3 yeast inh | AID 435006 | 1,300 tested, 81% active | inhibition, % at 10 µM | yeast expressing human NALP3, luminescence; in the data active = inhibition above about 48%
Casp1 ASC ctr: caspase-1-ASC yeast counter-screen hit. shares compounds with NLRP3 yeast inh. yeast expressing Caspase-1-ASC, luminescence counter screen. inhibition, % at 10 µM. 1,000 tested, 66% active. AID 488784
NALP3 retest: yeast NALP3 inhibition, confirmed on retest | 1,000 tested, 53% active | yeast expressing human NALP3, luminescence read-out | AID 488794 | shares compounds with NLRP3 yeast inh | inhibition, % at 10 µM
tim10-1 confirm: confirmation of tim10-1 mutant yeast growth inhibitors; shares compounds with tim10-1 inh; AID 463213; S. cerevisiae tim10-1 ts strain growth, BacTiter-Glo, 24 h; 7,400 tested, 56% active; inhibition, % at 20 µM;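 active = inhibition of yeast growth at or above a set limit in either of two repeat tests at 20 µM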;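 also: tim10-1 mutant grown at permissive 25 °C to find synthetic lethal compounds; 0% = DMSO yeast wells and 100% = medium wells without yeast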
TIM10 conf: TIM10 yeast growth inhibition, confirmed | inhibition, % at 10 µM | 4,600 tested, 63% active | AID 463215 | S. cerevisiae tim10 strain growth, BacTiter-Glo luminescence, 24 h | shares compounds with TIM10 inh;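 active = inhibition of yeast growth at or above a set limit in either of two replicates at 10 µM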;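 also: this counterscreen used the strain with wild-type TIM10; 0% = yeast with DMSO and 100% = medium wells lacking yeast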
tim23-1 confirm: confirmation of tim23-1 mutant yeast growth inhibitors | shares compounds with tim23-1 inh | S. cerevisiae tim23-1 growth, BacTiter-Glo luminescence, 24 h | inhibition, % at 20 µM | 4,400 tested, 83% active;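 active = inhibition above about 39% in either of two replicate wells at 20 µM, limit read from the data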;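 also: temperature-sensitive tim23-1 mutant grown at 25 °C; 0% = DMSO wells with yeast and 100% = medium wells without yeast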
Active calls of the source: *; nt = not tested or not shown. Rule as the data show it, unless noted: active = inhibition above about 50%; inactive = the rest.

SMILES	NALP1 inh	TIM10 inh	NLRP3 yeast inh	tim23-1 inh	tim10-1 inh	V-ATPase pHluor	NALP3 yeast conf	tim10-1 confirm	others
O=C(COC(=O)Cc1ccccc1)Nc1ccc(SC(F)F)cc1	nt	5	12	27	43*	13	nt	15
CCOC(=O)c1c(-n2c(C)cc(/C=C3\C(=O)NC(=O)N(C)C3=O)c2C)sc2c1CCCC2	3	32	11	39	32	-2	nt	nt
C[C@]12CCC3C(C[C@@H](O)[C@H]4C[C@@H](O)CC[C@]34C)C1CC[C@@H]2O (stereo partly drawn)	nt	0	29	0	-8	-2	nt	nt
C=CCn1c(O)c(C=NCCN2CCOCC2)c(=O)[nH]c1=S	nt	17	25	-5	-16	1	nt	nt
O=C1c2ccccc2C(=O)N1Cc1nc2ccccc2c(=O)n1-c1ccc(Br)cn1	38	57*	61*	69*	59*	1	74*	55*	Casp1 ASC ctr=35;NALP3 retest=34;TIM10 conf=59*;tim23-1 confirm=58*
Cc1ccccc1-[n+]1c(-c2ccccc2)cc(-c2ccccc2)cc1-c1ccccc1	nt	-12	-2	-9	42*	-1	nt	28
CCn1nc(-c2ccccc2)nc2c(=O)n(C)c(=O)nc1-2	42*	96*	62*	85*	80*	15	86*	83*	Casp1 ASC ctr=94*;NALP3 retest=88*;TIM10 conf=97*;tim23-1 confirm=83*
Oc1ccccc1-[n+]1c(-c2ccccc2)cc(-c2ccccc2)cc1-c1ccccc1	nt	8	15	11	4	-4	nt	nt
Nc1c(C(=O)NC2CCCC2)c2nc3ccccc3nc2n1CC1CCCO1 (stereo not drawn)	16	34	3	33	56*	-2	nt	29
O=c1c2ccccc2[se]n1-c1ccccc1	15	16	-7	5	55*	-1	nt	90*
CC(=O)C1CCC2C3CCC4CC(O)CCC4(C)C3CCC12C (stereo not drawn)	nt	11	59*	56*	34	10	69*	nt	Casp1 ASC ctr=60*;NALP3 retest=58*;tim23-1 confirm=49*
NCCc1c(Cc2ccccc2)[nH]c2ccccc12	nt	3	9	13	7	-1	nt	nt
CN1/C(=C\C=C\C2=[N+](C)c3ccc4ccccc4c3C2(C)C)C(C)(C)c2ccccc21	57*	74*	53*	85*	77*	nt	53*	56*	TIM10 conf=80*;tim23-1 confirm=79*
CN(C)C(Cc1ccccc1)C(=O)c1c[nH]c2ccccc12 (stereo not drawn)	20	-15	32	14	10	4	nt	nt
CCCCn1c(=O)c(C(=O)NCc2ccccc2Cl)c(O)c2ccccc21	16	-1	22	5	-29	2	nt	nt
Cc1ccc(C[n+]2c(-c3ccc(C)cc3)cc(-c3ccc(C)cc3)cc2-c2ccc(C)cc2)cc1	nt	58*	78*	56*	50*	-4	76*	43*	Casp1 ASC ctr=72*;NALP3 retest=75*;TIM10 conf=50*;tim23-1 confirm=60*
Nc1c2c(nc3sc4c(c13)CCCC4)CCCC2	17	48*	71*	49	24	2	82*	nt	Casp1 ASC ctr=54*;NALP3 retest=57*;TIM10 conf=38*
O=C1/C(=C/c2cccc([N+](=O)[O-])c2)N2CCC1CC2	69	16	15	27	7	-1	nt	nt
COc1cc2[nH]c(C(=O)N3CCC4(CC3)OCCO4)cc2c(OC)c1OC	32	14	5	12	10	0	nt	nt
COc1cc2c(cc1OC)CN(c1ccc([N+](=O)[O-])c(C(F)(F)F)c1)CC2	49	54*	50*	41	60*	2	23	55*	TIM10 conf=-12
O=C1NC(=S)NC(=O)C1=Cc1ccc(OCC(=O)N2CCCC2)cc1	7	1	7	5	16	-2	nt	nt
Oc1c(Br)c(Br)c(Br)c(Br)c1Br	nt	49*	66*	66*	52*	-6	71*	65*	Casp1 ASC ctr=74*;NALP3 retest=91*;TIM10 conf=44*;tim23-1 confirm=58*
C[C@]12CCC(=O)C[C@H]1CC[C@@H]1[C@@H]2CC[C@]2(C)[C@@H](O)CC[C@@H]12	nt	-2	59*	22	22	nt	73*	nt
CCn1c(O)c(C=Nc2cc(Cl)ccc2Cl)c(=O)n(CC)c1=O	8	9	-6	-5	8	3	nt	nt
CC1(C)C[C@H]2C=C(C=O)[C@]3(C=O)C[C@]3(C)[C@H]2C1	108*	50*	84*	-56	-5	0	63*	nt	TIM10 conf=61*
SMILES	NALP1 inh	TIM10 inh	NLRP3 yeast inh	tim23-1 inh	tim10-1 inh	V-ATPase pHluor	NALP3 yeast conf	tim10-1 confirm	others
Cc1nc2cc(-c3ccccc3)nn2c(C)c1CCC(=O)N1CCC2(CC1)OCCO2	-2	29	16	14	24	1	nt	nt
CC1CCCCN1Cc1ccc(Cl)nc1 (stereo not drawn)	16	-20	0	4	18	-1	nt	nt
Cc1cccc(-c2nc3ccc(C(=O)N4CCC5(CC4)OCCO5)cc3nc2-c2cccc(C)c2)c1	9	13	-4	36	40*	-5	nt	4
CCN(CC)S(=O)(=O)c1cc(NC(=O)C(C)N2CC=C(c3ccccc3)CC2)ccc1C (stereo not drawn)	18	12	4	16	40*	-4	nt	2
O=C1/C(=C/c2cc([N+](=O)[O-])ccc2Cl)N2CCC1CC2	-10	25	31	49	48*	1	nt	35*
CCOc1cc2c(cc1OCC)-n1cccc1C(c1ccc(OC)cc1)NC2 (stereo not drawn)	3	6	15	19	27	-2	nt	nt
c1ccc(CCn2nnnc2CN2CCC(n3nnc4ccccc43)CC2)cc1	-9	9	-6	20	32	7	nt	nt
C[C@@H]1CC2C3CC=C4C[C@@H](O)CC[C@]4(C)C3CC[C@]2(C)[C@H]1O (stereo partly drawn)	nt	19	57*	27	16	0	40	nt
Fc1ccc2c(c1)nnn2C1CCN(Cc2nnnn2CCc2ccccc2)CC1	18	27	-5	9	40*	2	nt	25
